Data as given in PubChem BioAssay (NCATS).
Results filed as inconclusive are left out. Active and inactive are the calls of the source. Calls come from the whole dose curve; as a rule, active = well fitted cell-killing curve with a large enough effect; inconclusive = small, poorly fitted or top-dose-only effect; inactive = flat fitted curve, though single readings scatter.

Assay: HepG2 cells viability qHTS for Zika virus inhibitors (AID 1347168)
Conditions: Zika counter-screen; series mostly up to 45.9 µM
Description: Avindra Nath, Ph.D., National Institute of Neurological Disorders and Stroke (NINDS), Bethesda, MD
Radhakrishnan Padmanabhan, Ph.D., Georgetown University (GU), Washington D.C.
Zika Virus causes congenital defects, including microcephaly and is associated with Guillain-Barre syndrome, eningoencephalitis and myelitis in infected adult. […] Using a target-based approach, we hope to establish a screening paradigm to uncover novel, cell-active NS2B-NS3 protease (Zika Virus) specific inhibitors from NCATS' collection of small molecules using qHTS.
Four assay panel was created to identify potential Zika Virus inhibitors. Namely, (1) GU unlinked NS2B-NS3 AMC tagged protease qHTS, (2) GU unlinked NS2B-NS3 Rhodamine tagged protease qHTS, (3) NINDS linked NS2B-NS3 AMC tagged protease qHTS, (4) NINDS linked NS2B-NS3 Rhodamine tagged protease qHTS. Identified inhibitors were screened against the Vero and HepG2 cell viability assays using CellTiter Glo to exclude cytotoxic compounds.
Early Translation Branch (ETB)
National Center for Advancing Translational Sciences (NCATS), Rockville, MD
National Institute of Health (NIH), Bethesda, Maryland
Vero and HepG2 Cell Viability Assay:
Vero and HepG2 cell cytotoxicity were determined using a luminescent readout with CellTiter Glo reagent (Promega, Madison, WI), which is based on measuring the ATP content within cells. Briefly, 4 microL of Vero or HepG2 cells at 2.5 x 10^5 cells/mL in DMEM containing 4% FBS were dispensed into 1536-well solid bottom tissue treated white plate using a Multidrop Combi dispenser (Thermo Scientific). Plates were incubated at 37 degrees C, 95% humidity, and 5% CO2 overnight to allow for cell attachment. Compounds were dissolved in DMSO at different concentrations and transferred via pintool (Wako Automation), for a final concentration of 0.029 µM - 57 microM. Plates were again incubated for 24 to 48 hours, followed by a 2 microL addition of CellTiter Glo. Finally, plates were incubated for 30 minutes at 37 degrees C and 5% CO2 before being read on a ViewLux (Perkin Elmer) for luminescence.

Structure (SMILES) | outcome
N#Cc1ccc(N2N=C3c4ccc(C(=O)O)cc4CC[C@@H]3[C@@H]2C2CCCC2)cc1Cl | inactive
CC#C[C@@H](CC(=O)O)c1ccc(OCc2ccc(CN3CCC4(C=Cc5ccccc54)CC3)s2)cc1 | inactive
O=C(O)c1ccc(S(=O)(=O)N(Cc2ccc(OC(F)(F)F)cc2)c2ncc(C(F)(F)F)cc2Cl)cc1 | inactive
CC(O)(C(=O)O)C1CCC2(C)C1CCC1(C)C2CCC2C3(C)CCC(O)C(C)(COC4OC(CO)C(O)C(O)C4O)C3CCC21C (stereo not drawn) | inactive
CCCCCc1ccc(/C=C/C(=O)Nc2cc(Cl)ccc2C(=O)O)cc1 | inactive
O=C(O)c1ccc(N2C(=O)/C(=C/c3ccc(-c4ccc([N+](=O)[O-])cc4)o3)C=C2c2ccccc2)cc1 | inactive
Cc1cc(C)c2c(c1)C(N(Cc1cc(C(F)(F)F)cc(C(F)(F)F)c1)c1nnn(C)n1)CCCN2CC1CCC(C(=O)O)CC1 (stereo not drawn) | inactive
COc1ccc(-c2ccccc2)cc1NS(=O)(=O)c1cc(Cl)cc(Cl)c1O | inactive
CC#C[C@@H](CC(=O)O)c1ccc(OCc2cccc(-c3ccc(C(F)(F)F)cc3)c2)cc1 | inactive
CC(C)C[C@H](C(=O)O)c1cc(-c2ccc(C(F)(F)F)cc2)cc(-c2ccc(C(F)(F)F)cc2)c1 | inactive
CCC(CC)(NC(=O)C(C)C)C(=O)N[C@@H](CCCN=C(N)N)C(=O)NC1(C(=O)NC(c2ccc(F)cc2)c2ccc(F)cc2)CCCC1 | inactive
Cc1noc(-c2ccc(-c3ccc(CC(=O)O)cc3)cc2)c1NC(=O)O[C@H](C)c1ccccc1Cl | inactive
O=C(O)c1cc(N(Cc2ccc(C3CCCCC3)cc2)C(=O)c2ccc(Oc3ccccc3)cc2)ccc1O | inactive
O=S(=O)(Nc1cc(Cl)c(Oc2cnc3ccccc3c2)c(Cl)c1)c1ccc(Cl)cc1Cl | inactive
O=C(Nc1ccc(-c2ccc(Cl)c(Cl)c2)cc1)C1=C(O)c2ccccc2S(=O)(=O)N1 | inactive
O=C(O)c1cccc(-c2ccc(-c3cn(C(=O)N4CCCCC4Cc4ccccc4)nn3)cc2)c1 (stereo not drawn) | inactive
CCCCCCCOc1cc2c(cc1/C(C)=C/c1ccc(C(=O)O)cc1)C(C)(C)CCS2(=O)=O | inactive
CC(C)(C)Sc1c(CC(C)(C)C(=O)O)n(Cc2ccc(Cl)cc2)c2ccc(OCc3ccc4ccccc4n3)cc12 | inactive
